Assay [1] in a line: compounds binding Alexa647 anti-His antibody – biochemical, small-molecule microarray, 635 nm fluorescence, artefact control for SMM control protein annotation, primary screen (AID 1128).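 Note: score merges feature fluorescence with signal-to-noise for each printed compound spot.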 The note with it: higher = more signal.
Assay [2] deals with Human papillomavirus type 1a E7 protein (residues 1-88). The assay is described as follows: HPV1a E7 small-molecule binders, primary screen, biochemical, small-molecule microarray, residues 1-88, 635 nm (AID 1129). Particulars: small-molecule microarray binding, fluorescence 635 nm; higher = more signal.
The target in assay [3] is Focal adhesion kinase 1 (Homo sapiens) (UniProt Q05397). The assay is described as follows: PTK2 protein binding on printed compound slides – biochemical, small-molecule microarray, 635/667 nm fluorescence, BSA, DTT, primary screen (AID 1130).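 Note: composite of spot emission at 667 nm and signal to noise over triplicate slides.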 The note with it: 635 nm fluorescence, higher = more signal.
Sequence of Focal adhesion kinase 1 (Homo sapiens) (Q05397 whole entry, looked up): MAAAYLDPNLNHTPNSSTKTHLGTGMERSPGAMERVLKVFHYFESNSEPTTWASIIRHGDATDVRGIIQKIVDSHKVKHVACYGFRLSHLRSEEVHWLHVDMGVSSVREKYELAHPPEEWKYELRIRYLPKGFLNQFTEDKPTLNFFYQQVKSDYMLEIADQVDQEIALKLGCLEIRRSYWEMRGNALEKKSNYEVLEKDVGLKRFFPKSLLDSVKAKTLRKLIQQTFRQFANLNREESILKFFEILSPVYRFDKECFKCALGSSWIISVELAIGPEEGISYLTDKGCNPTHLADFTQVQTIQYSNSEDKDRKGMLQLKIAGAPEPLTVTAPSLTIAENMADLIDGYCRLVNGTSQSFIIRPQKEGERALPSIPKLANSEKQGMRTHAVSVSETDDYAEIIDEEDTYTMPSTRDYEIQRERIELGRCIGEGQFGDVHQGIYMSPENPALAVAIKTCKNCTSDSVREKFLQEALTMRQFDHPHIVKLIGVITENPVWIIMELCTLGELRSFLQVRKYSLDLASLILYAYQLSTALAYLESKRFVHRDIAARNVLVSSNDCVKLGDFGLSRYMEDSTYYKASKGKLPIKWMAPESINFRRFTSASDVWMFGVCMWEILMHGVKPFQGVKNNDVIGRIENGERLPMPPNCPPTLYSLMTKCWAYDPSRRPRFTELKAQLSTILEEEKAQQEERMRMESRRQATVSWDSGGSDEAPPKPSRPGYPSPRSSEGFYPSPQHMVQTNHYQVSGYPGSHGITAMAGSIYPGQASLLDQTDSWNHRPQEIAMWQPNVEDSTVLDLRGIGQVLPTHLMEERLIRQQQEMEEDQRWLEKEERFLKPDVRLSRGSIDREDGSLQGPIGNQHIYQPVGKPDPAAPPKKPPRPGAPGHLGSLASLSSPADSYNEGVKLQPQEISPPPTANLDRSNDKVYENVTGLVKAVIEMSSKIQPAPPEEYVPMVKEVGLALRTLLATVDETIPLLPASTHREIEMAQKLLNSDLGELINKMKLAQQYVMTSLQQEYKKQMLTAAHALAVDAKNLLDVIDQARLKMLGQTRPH
Assay [4] has as its system Fibrinogen (Alexa647-labelled). Description: Alexa647-fibrinogen binding to printed small molecules – biochemical, small-molecule microarray, 635/667 nm fluorescence, artefact control for SMM control-protein annotation, profiling panel (AID 1131).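 Note: z-score merges 667 nm fluorescence with per-spot signal-to-noise over triplicate slides.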 Particulars: fibrinogen-A647 binding fluorescence, higher = more signal.
The target in assay [5] is Follistatin (Homo sapiens) (UniProt P19883). Description: FST protein binding to printed compounds – biochemical, small-molecule microarray, 635/667 nm fluorescence, primary screen (AID 1132). Particulars: 635 nm fluorescence, higher = more signal.
Sequence of Follistatin (Homo sapiens) (P19883 whole entry, looked up): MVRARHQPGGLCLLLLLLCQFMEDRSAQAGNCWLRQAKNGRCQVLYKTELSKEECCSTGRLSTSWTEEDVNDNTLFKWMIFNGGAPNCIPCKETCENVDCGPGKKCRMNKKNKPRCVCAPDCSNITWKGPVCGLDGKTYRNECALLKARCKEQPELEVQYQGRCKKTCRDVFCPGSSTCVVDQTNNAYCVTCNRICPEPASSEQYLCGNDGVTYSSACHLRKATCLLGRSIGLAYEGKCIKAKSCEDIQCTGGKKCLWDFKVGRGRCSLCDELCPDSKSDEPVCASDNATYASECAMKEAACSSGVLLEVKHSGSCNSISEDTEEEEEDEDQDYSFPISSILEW
The target of assay [6] is Fibroblast growth factor 2 (Homo sapiens) (UniProt P09038). The assay is described as follows: basic fibroblast growth factor binding to printed compounds – biochemical, small-molecule microarray, 635/667 nm fluorescence, primary screen (AID 1133). Particulars: FGF2, fluorescence 635/667, higher = more signal.
Sequence of Fibroblast growth factor 2 (Homo sapiens) (P09038 whole entry, looked up): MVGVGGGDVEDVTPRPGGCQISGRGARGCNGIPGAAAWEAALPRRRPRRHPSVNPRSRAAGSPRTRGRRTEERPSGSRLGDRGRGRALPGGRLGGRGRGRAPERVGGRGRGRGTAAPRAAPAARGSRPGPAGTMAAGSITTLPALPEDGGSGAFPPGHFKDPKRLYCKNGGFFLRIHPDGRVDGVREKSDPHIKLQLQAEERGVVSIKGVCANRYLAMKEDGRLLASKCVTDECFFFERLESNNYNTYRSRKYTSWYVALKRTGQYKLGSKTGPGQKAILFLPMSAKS
Assay [7] can be described thus: JC-1 mitochondrial potential readout, lung cancer cells – cell-based, A549, JC-1 fluorescence, basal, 24 h, 100 nL, profiling panel (AID 1138).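 Note: A549 lung adenocarcinoma cells under basal conditions with no added stimulus; test concentration not given here.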 The note with it: higher = more signal.
Assay [8] concerns Lefty1. The assay is described as follows: Lefty1 protein binding to printed compounds – biochemical, small-molecule microarray, 635/667 nm fluorescence, primary screen (AID 1139). Particulars: fluorescence 635/667, higher = more signal.
Assay [9] has as its system wheat germ agglutinin (Triticum aestivum), Alexa647-labelled. Description: Alexa647-WGA lectin binding to printed small molecules – biochemical, small-molecule microarray, 635/667 nm fluorescence, artefact control for SMM control-protein annotation, profiling panel (AID 1140).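 Note: score merges 667 nm feature emission with signal to noise over triplicate slides.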 The note with it: WGA-A647 binding, 635 nm fluorescence, higher = more signal.
In assay [10] the target is Luciferin 4-monooxygenase (Photinus pyralis) (UniProt P08659). Description: inhibition of purified Photinus pyralis luciferase – biochemical, luminescence, purified enzyme, 2006 set, primary screen (AID 1141).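 Note: cell-free assay with purified firefly luciferase at 100 ng per well in PBS; test concentration not given here.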 The note with it: purified firefly luciferase, SteadyGlo luminescence, 30 min; higher = more signal, called active from +8 up or from −8 down.
Sequence of Luciferin 4-monooxygenase (Photinus pyralis) (P08659 whole entry, looked up): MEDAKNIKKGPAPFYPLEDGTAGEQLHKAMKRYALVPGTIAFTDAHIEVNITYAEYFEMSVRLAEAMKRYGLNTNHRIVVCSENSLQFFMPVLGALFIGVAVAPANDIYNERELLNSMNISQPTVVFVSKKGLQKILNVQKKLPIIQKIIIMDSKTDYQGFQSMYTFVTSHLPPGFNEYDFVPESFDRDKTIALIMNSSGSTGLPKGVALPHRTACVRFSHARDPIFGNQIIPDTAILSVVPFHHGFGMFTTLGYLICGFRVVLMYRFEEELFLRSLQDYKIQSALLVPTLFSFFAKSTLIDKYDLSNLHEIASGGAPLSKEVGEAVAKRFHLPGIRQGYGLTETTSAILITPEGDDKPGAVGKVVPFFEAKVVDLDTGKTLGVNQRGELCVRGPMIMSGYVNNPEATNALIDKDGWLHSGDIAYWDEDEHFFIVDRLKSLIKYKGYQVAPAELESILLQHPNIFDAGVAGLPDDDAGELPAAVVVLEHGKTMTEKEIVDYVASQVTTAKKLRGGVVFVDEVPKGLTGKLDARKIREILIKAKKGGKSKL
For assay [11], the system named is Wnt5a (protein binding on small-molecule microarray). Description: small molecules binding Wnt5a protein – biophysical, small-molecule microarray, 635/667 nm fluorescence, primary screen (AID 1142).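 Note: fluorescence read at 667 nm with signal to noise per printed feature.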 Particulars: 635 nm fluorescence, higher = more signal.
A short description of assay [12]: ATP-based viability of Huh7 replicon cells – cell-based, CellTiter-Glo luminescence, basal, 48 h, cytotoxicity control for HCV replication inhibitor project, primary screen (AID 1143).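 Note: Huh7 hepatoma cells carrying a hepatitis C replication reporter with no stimulus; test concentration not given here.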 The note with it: higher = more signal, called active from +8 up or from −8 down. (A replicon is a self-replicating genome or part of one, used to study replication in cells.)
The nature of assay [13]: Pseudomonas biofilm growth suppression – PAO1 strain, BacTiter-Glo luminescence, LB-PBS, primary screen (AID 1144). The note with it: P. aeruginosa PAO1 biofilm, 12 h, higher = more signal.
Assay [14] can be described thus: basal CRE-LacZ reporter activity in PC12 – cell-based, unstimulated, primary screen (AID 1145). The note with it: no forskolin, luminescence, 4.5 h, higher = more signal, called active from +8 up or from −8 down.
Assay [15] is described as follows: forskolin-driven CRE-LacZ activity in PC12 – cell-based, CRE-LacZ reporter, forskolin-stimulated, primary screen (AID 1146).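 Note: PC12 cells with 6xCRE LacZ reporter stimulated by forskolin 10 µM; beta-galactosidase reporter signal reflecting CREB driven transcription.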 Particulars: luminescence, 4.5 h, higher = more signal, called active from +8 up or from −8 down.
The target of assay [16] is Streptavidin (Streptomyces avidinii) (UniProt P22629). Description: compounds binding control protein streptavidin – biophysical, small-molecule microarray, 635/667 nm fluorescence, artefact control for SMM compound annotation, primary screen (AID 1147).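 Note: signal reflects streptavidin binding to arrayed compounds as a control protein.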 Particulars: higher = more signal.
Sequence of Streptavidin (Streptomyces avidinii) (P22629 whole entry, looked up): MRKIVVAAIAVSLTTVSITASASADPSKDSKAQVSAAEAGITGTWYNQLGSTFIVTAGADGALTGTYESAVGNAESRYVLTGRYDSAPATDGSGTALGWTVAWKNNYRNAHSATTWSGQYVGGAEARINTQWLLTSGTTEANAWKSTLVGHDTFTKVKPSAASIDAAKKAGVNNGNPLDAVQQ
Assay [17] is described as follows: probe aInhba binding on compound microarray – biochemical, small-molecule microarray, 635/667 nm fluorescence, primary screen (AID 1148).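 Note: score merges 667nm spot fluorescence with signal-to-noise for antibody binding to printed compounds.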 The note with it: higher = more signal.
Assay [18] concerns the target Torsin-1A (Homo sapiens) (UniProt O14656). Description: TOR1A wild-type binding on microarray – cell lysate, small-molecule microarray, lysate, 635/667 nm, primary screen (AID 1149). Particulars: COS7 hTOR1A-WT lysate, 635 nm fluorescence, higher = more signal.
Assay [19] shares this target. The assay is described as follows: torsin A mutant lysate binding on microarrays – cell lysate, small-molecule microarray, COS7 lysate, 635/667 nm fluorescence, primary screen (AID 1150).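 Note: score pools 667 nm emission and signal to noise measuring lysate protein binding.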 Particulars: COS7 hTOR1A mutant lysate, 635 nm fluorescence, higher = more signal.
Assay [20] concerns Sonic hedgehog protein (Shh). The assay is described as follows: Sonic hedgehog microarray binding compounds – biochemical, small-molecule microarray, 635/667 nm fluorescence, primary screen (AID 1151).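 Note: Shh protein binding to compounds spotted on small-molecule microarray slides; score combines spot fluorescence intensity with signal-to-noise across triplicate slides.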 Particulars: 635 nm fluorescence, higher = more signal.

Structures are written as SMILES. Activity calls are given as the source filed them. Unless noted, the rule behind the calls is not given here.

Sequence of Torsin-1A (Homo sapiens) (O14656 whole entry, looked up): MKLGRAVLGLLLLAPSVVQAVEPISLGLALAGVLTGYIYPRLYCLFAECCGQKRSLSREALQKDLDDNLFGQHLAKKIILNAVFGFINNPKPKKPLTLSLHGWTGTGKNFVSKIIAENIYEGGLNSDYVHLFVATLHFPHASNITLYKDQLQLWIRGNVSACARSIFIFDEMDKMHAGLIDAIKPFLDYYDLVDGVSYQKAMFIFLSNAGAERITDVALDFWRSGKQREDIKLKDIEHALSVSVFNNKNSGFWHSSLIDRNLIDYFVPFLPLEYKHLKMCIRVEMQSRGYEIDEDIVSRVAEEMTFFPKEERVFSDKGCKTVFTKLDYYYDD

As for `CCO[C@H](c1cc(OC)cc([N+](=O)[O-])c1OC)[C@H](C)C=CCC(=O)OC`, the composite z-score in assay [1] was 0.051; in [2] it was -0.467; in [3] it was -0.361; in [4], -0.364; in assay [5] it was 0.66; in assay [6] it was 0.479. Moreover, the composite z-score is 0.747 in [8]; 0.0356 in [9]; -0.151 in [11]; 0.0571 in [16]; -0.183 in assay [17]; 0.636 in assay [18]. The composite z-score was found to be 0.192 in assay [19] and 1.7 in assay [20]. The z-score in assay [7] is 0.347; in [10], -0.734 (inactive); in [12] it was 0.0843 (inactive); in [13], -0.0286 (inactive); in [14], -0.0684 (inactive); in [15] it was -0.893 (inactive).

For the compound `C[C@H]1CC[C@H]2C(=O)O[C@H](COc3ccc(C(C)(C)C)cc3)CN2[C@@H]1c1ccc(Br)cc1`, the composite z-score was 2.63 in [1]; 0.243 in assay [2]; 0.189 in assay [3]; 0.503 in assay [4]; 0.0469 in assay [5]; -0.101 in [6]. Besides, the composite z-score in assay [8] is 0.395; in assay [9] it was 0.034; in assay [11] it was -0.185; in [16] it was 0.0762; in assay [17] it was -0.0021; in assay [18], 0.188. The figures for the composite z-score in [19] and in assay [20] were 0.3 and 0.48, respectively. Further, the z-score is 0.972 in assay [7]; -1.73 (inactive) in assay [10]; -1.47 (inactive) in assay [12]; -0.239 (inactive) in assay [13]; 1.72 (inactive) in [14]; -0.466 (inactive) in assay [15].

As for `COC(=O)[C@H](C)NC(=O)CCC1CC(OC(=O)NCc2ccc3c(c2)OCO3)CC2(CCCC(COC(=O)NCc3cccc(C(F)(F)F)c3)O2)O1` (stereo not given in full), the composite z-score in assay [1] amounted to 0.0275; in assay [2] it was 0.741; in [3], 0.587; in assay [4] it was 0.387; in assay [5], 0.792; in assay [6], 0.63. Besides, the composite z-score is 1.15 in [8]; 0.613 in assay [9]; -0.0362 in [11]; 0.634 in [16]; 0.0852 in assay [17]; 0.703 in assay [18]. Moreover, the values for the composite z-score in [19] and in assay [20] were 0.279 and 1.28, respectively. Also, the z-score in assay [7] is -0.238; in assay [10], 0.969 (inactive); in assay [12], -0.109 (inactive); in [13], -0.0589 (inactive); in [14], -0.794 (inactive); in [15], -0.631 (inactive).

As for `COc1ccc(O[C@H]2C=C[C@@H](c3ccccc3)O[C@@H]2COC(=O)CCC(C)=NOC(C)CN2CCCc3nc(C)c(C)cc32)cc1` (stereo not given in full), the composite z-score is 0.264 in assay [1]; 1.11 in [2]; 0.0304 in [3]; 0.381 in [4]; 0.653 in assay [5]; 0.584 in assay [6]. Besides, the composite z-score in assay [8] was 0.901; in assay [9], -0.028; in [11], 0.162; in [16] it was 0.629; in assay [17] it was -0.12; in assay [18], 0.0595. Also, the composite z-score stood at 0.486 in assay [19] and 1.01 in [20]. The z-score in assay [7] was 1.89; in assay [10], 0.503 (inactive); in [12], -0.61 (inactive); in assay [13], -0.34 (inactive); in assay [14] it was 0.448 (inactive); in assay [15] it was -0.507 (inactive).

As for `CCOC(=O)C1=NO[C@@]2(C=C(Br)C3(OCCCO3)[C@H]3O[C@H]32)C1`, the composite z-score was 0.968 in [1]; 0.228 in [2]; 0.0306 in [3]; 0.982 in assay [4]; 1.43 in assay [5]; 1.14 in assay [6]. Besides, the composite z-score in assay [8] was 1.04; in assay [9], 0.818; in assay [11] it was 0.4; in assay [16], 1.45; in assay [17], -0.0313; in assay [18], 0.712. In addition, the composite z-score in assay [19] was 0.332; in assay [20] it was 0.959. The z-score in assay [7] was -0.0326; in assay [10], -0.279 (inactive); in [12], 0.164 (inactive); in assay [13] it was 0.208 (inactive); in assay [14] it was -0.258 (inactive); in assay [15] it was 0.572 (inactive).

The values are drawn from PubChem BioAssay.
